# According to the supplement of paper PMC7556523:
# Unmarked numbers belong to inactive results.
# Test system: Sporothrix brasiliensis CBS 133006
# Experiment: growth inhibition relative to untreated control; higher = more growth inhibition (more antifungal activity), active = 80 or more; extreme values may be limits of the assay
# Conditions: 1 µM; 48 h
# How it was run: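 Yeast-form cells of the reference isolates (grown 7 days in brain heart infusion broth with 2% glucose at 36°C) were exposed at 1 x 10^5 CFU/ml to library compounds at a final 1 μM for 48 h at 35°C in 5% CO2. Growth was checked by visual inspection under an inverted light microscope and quantified by spectrophotometric readings. The value is percent growth inhibition relative to untreated control. Runs were in quadruplicate.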
row,SMILES,growth inhibition
1,COc1ccc(CN2CCOc3ccc(C(C)(O)CN(C)C)cc3C2)cc1C (stereo unspecified),1.25%
2,COc1ccc(Nc2ccccc2NC(=O)c2ccc(O)nc2)cc1,14.2%
3,Clc1ccc(CN2CCN(C3=NCCN3)CC2)cc1Cl,18.8%
4,O=[N+]([O-])c1cn2c(n1)OC[C@@H](OCc1ccc(OC(F)(F)F)cc1)C2,9%
5,Cc1nn(C(=O)Nc2cccc(C(F)(F)F)c2)c(C)c1Sc1ncccn1,28.2%
6,COc1ccc2nc(C)cc(OCC(=O)NCc3ccccc3)c2c1,1.75%
7,Cc1ccc2nc(C)c(-c3ccn(Cc4ccccc4)n3)n2c1,44.8%
8,NC(=O)c1cc(-c2ccsc2)ccc1OCCOc1ccccc1,7.25%
9,Cc1nnc(NC(=O)c2cn(-c3ccccc3)nc2-c2ccccc2C)o1,1.5%
10,COC(=O)c1c(NC(=O)c2cc3ccccc3oc2=O)sc2c1CCN(Cc1ccccc1)C2,8.75%
11,COc1cccc(OCC(=O)c2ccc(Br)cc2)c1,16%
12,CC1=Nc2ccc(Cl)cc2C(O)(c2ccc(C)cc2)N1CCN1CCCCC1 (stereo unspecified),12.2%
13,CN1CCN(S(=O)(=O)c2ccc(-c3ccc4c(Nc5ncc(Cl)cn5)ccnc4c3)cc2)CC1,13%
14,N=C(N)c1ccc(OCCCCCOc2ccc(C(=N)N)cc2)cc1,93.5% (active)
15,O=C(NCc1ccco1)N1CCN(Cc2ccc(Cl)s2)CC1,0%
16,O=C1N(Cc2cc3ccccc3s2)CC2CN(Cc3ccccc3)CCN12 (stereo unspecified),22%
